Bioassay records from PubChem BioAssay.
Mcl1 Bid PPI – Mcl-1/Bid binding inhibitors, primary screen, biochemical, TR-FRET, 1536-well | Induced myeloid leukemia cell differentiation protein Mcl-1 (Homo sapiens), Q07820 | TR-FRET Mcl-1/Bid-Dy647 peptide binding | inhibition, % at 21.7 µM | hit rate 0.97% among 220,000;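 active means compounds that cut the binding signal by more than half at the single screening dose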;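 further: His-tagged Mcl-1 with europium anti-His antibody binding Bid BH3 peptide; 0% = Mcl-1 plus peptide wells and 100% = peptide-only wells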
Target sequence (Q07820 whole entry, looked up): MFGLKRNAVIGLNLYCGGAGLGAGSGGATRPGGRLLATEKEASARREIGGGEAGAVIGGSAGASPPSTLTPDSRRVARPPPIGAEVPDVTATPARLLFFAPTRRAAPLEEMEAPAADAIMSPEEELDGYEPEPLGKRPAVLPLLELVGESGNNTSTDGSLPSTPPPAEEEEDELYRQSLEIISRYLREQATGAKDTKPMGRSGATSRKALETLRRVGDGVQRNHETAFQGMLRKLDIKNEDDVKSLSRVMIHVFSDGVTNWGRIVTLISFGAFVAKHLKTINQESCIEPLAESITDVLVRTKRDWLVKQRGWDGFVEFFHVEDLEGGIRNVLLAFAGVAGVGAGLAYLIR
m-calpain inh – inhibitors of pig calpain II, primary screen, biochemical, fluorogenic peptide substrate, 1536-well | purified calpain II, 30 min | inhibition, % at 16 µM | hit rate 0.37% among 220,000 | AID 1236, 2008;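 active means inhibition above about 50%, limit read from the data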
Mcl1-Noxa inh – Mcl-1/Noxa binding inhibitors, primary screen, biochemical, TR-FRET, 1536-well; Induced myeloid leukemia cell differentiation protein Mcl-1 (Homo sapiens), Q07820; TR-FRET Mcl-1/Noxa peptide binding, 2 h; inhibition, % at 21.7 µM; hit rate 1.5% among 220,000;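 active means compounds that cut the protein-peptide binding signal by more than 50% relative to plate controls in a single-dose test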;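 further: His-tagged Mcl-1 with rhodamine Noxa BH3 peptide and terbium anti-His antibody; 0% = Mcl-1 plus Noxa peptide wells and 100% = peptide-only wells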
NCF1 inh – p47phox/p22phox peptide binding inhibitors, primary screen, biochemical, uHTS, NADPH oxidase regulatory subunit. inhibition, % at 24.7 µM. fluorescence polarization, 2 h. Neutrophil cytosol factor 1 (Homo sapiens), P14598. AID 1274, 2008. hit rate 0.53% among 220,000;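 active means inhibition above about 30%, limit read from the data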;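 further: 0% = p47phox with labelled peptide and 100% = labelled peptide alone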
14-3-3 Bad PPI – inhibitors of 14-3-3 zeta/Bad binding, primary screen, biochemical, TR-FRET, bovine 14-3-3 zeta; inhibition, % at 21.7 µM; hit rate 0.71% among 220,000; AID 781, 2007; TR-FRET 14-3-3zeta/Dy647-pBad peptide displacement, 1 h;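 active means inhibition above about 70%, limit read from the data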;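 further: 0% = full 14-3-3 plus peptide FRET controls and 100% = background without 14-3-3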
Target sequence (P63103 whole entry, looked up): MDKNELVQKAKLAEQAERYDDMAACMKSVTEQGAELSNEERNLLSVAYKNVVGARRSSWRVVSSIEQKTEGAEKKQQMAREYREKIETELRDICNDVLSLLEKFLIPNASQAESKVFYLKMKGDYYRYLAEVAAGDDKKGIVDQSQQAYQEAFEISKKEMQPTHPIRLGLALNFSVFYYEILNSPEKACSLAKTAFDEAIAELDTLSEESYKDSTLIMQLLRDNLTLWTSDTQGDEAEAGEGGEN
Bim-Mcl-1 – inhibitors of Bim peptide binding to Mcl-1, primary screen, biochemical, bead-based flow cytometry, multiplex; Induced myeloid leukemia cell differentiation protein Mcl-1 (Homo sapiens), Q07820; Bim peptide-Mcl-1 binding; inhibition, % at 10 µM; hit rate 0.1% among 190,000; in the data active means inhibition above about 40%;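 further: 0% = no compound tracer wells and 100% = peptide blocker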
An asterisk follows results filed as active; i = inactive; . = not tested or not shown; + = active, no number. Most compounds without a hit are left out; they make up all but 3.4% or so of the library.

SMILES | Mcl1 Bid PPI | m-calpain inh | Mcl1-Noxa inh | NCF1 inh | 14-3-3 Bad PPI | Bim-Mcl-1
c1ccc(-c2nc(NCc3cccnc3)c3oc4ccccc4c3n2)cc1 | 63.3* | 15.0 | 36.1 | -45.1 | 81.5* | -1.0
COc1cccc(N=Nc2c(N)[nH]n3c(=O)cc(-c4ccccc4)nc23)c1 | 56.1* | -184.3 | 29.3 | 16.7 | 23.2 | 3.0
CN(C)C=Nc1c(Br)cc(Br)c2nonc12 | -31.8 | 27.0 | 59.9* | -117.3 | 5.7 | -5.0
CCn1c(=O)c2cc(C(=O)Nc3ccc(OC)cc3OC)sc2c2ccccc21 | -37.3 | -145.0 | -123.4 | 6.3 | 44.7 | .
CC(C)Cc1cc(CN2CCC(CO)(Cc3cccc(C(F)(F)F)c3)CC2)[nH]n1 | 9.4 | -42.5 | 16.2 | + | -8.4 | -3.0
Oc1c(Br)cc(C=Nc2ccc3nc(-c4ccccc4)[nH]c3c2)c(O)c1Br | -64.3 | i | 94.1* | -26.0 | 1.6 | 4.0
O=C(O)CCCNc1ccc(S(=O)(=O)Nc2ccccc2C(=O)O)cc1C(=O)O | 21.6 | -16.6 | 60.5* | -9.0 | 6.0 | -4.0
FC(F)(F)c1ccc(C2Nc3cccc4cccc(c34)N2)cc1 | -53.5 | 1.0 | 27.4 | -0.6 | -0.3 | -2.0
CCN(CC)S(=O)(=O)c1ccc(C(=O)NCCc2ccccn2)cc1 | -18.3 | -13.2 | 8.1 | -7.6 | -9.3 | -1.0
O=[N+]([O-])c1ccccc1NC(=S)N/N=C/c1ccc(O)c(O)c1 | -97.1 | 10.2 | 54.7* | 2.5 | -10.2 | 0.0
Cc1ccc2[nH]c3c(c2c1)CCN1C(=O)OC(C)(C)C31C (stereo unspecified) | -18.6 | -10.2 | 67.9* | -12.2 | -6.2 | -1.0
CCOc1ccc(C(=O)NCC(=O)OCc2ccc(F)cc2Cl)cc1 | -36.9 | 10.1 | 9.8 | -1.8 | -4.5 | -4.0
C#Cc1ccc([C@H]2C=C(C(=O)N3CCOCC3)O[C@@H](OCc3ccc(CO)cc3)C2)cc1 | -3.5 | 11.5 | -18.8 | . | -2.0 | -3.0
Cc1cc(C(=O)O)ccc1-n1c(C)ccc1C | 57.0* | -30.5 | 77.8* | -24.8 | -0.3 | 2.0
CS(=O)(=O)N1CCN(c2ccc([N+](=O)[O-])c(NCCN3CCOCC3)c2)CC1 | -37.5 | 20.4 | 23.3 | 144.5* | 6.2 | -3.0
O=[N+]([O-])c1ccc(Cl)c(-c2ccc(/C=N/c3c(-c4ccco4)nc4ccccn34)o2)c1 | 55.4* | -27.4 | 40.6 | 2.9 | 45.8 | 2.0
O=C(CN1CCN(c2ccccc2)CC1)N/N=C/c1cccc(F)c1 | -44.1 | 5.9 | 11.1 | -4.3 | -9.9 | -8.0
O=C(CC1S/C(=N/N=C/c2c[nH]c3ccc(OCc4ccccc4)cc23)NC1=O)Nc1ccccc1 (stereo unspecified) | 57.8* | 14.7 | 67.2* | 10.6 | 6.4 | -5.0
CCOC(=O)CN(C(=O)CNC(=O)c1cccs1)C(C(=O)NC1CCCCC1)c1cccnc1 (stereo unspecified) | -9.8 | -14.7 | -9.9 | 0.5 | -4.2 | -7.0
O=C(C1=C[C@@H](c2csc3ccccc23)C[C@@H](OCc2ccc(CO)cc2)O1)N1CCN(Cc2ccc3c(c2)OCO3)CC1 | 97.2* | -6.2 | -11.7 | -17.7 | -0.9 | 0.0
CCCCC1C(=O)N(c2ccccc2)N(c2ccccc2)C1=O | 56.1* | -6.5 | 26.4 | 0.8 | -2.7 | 5.0
CNc1ccc(Br)cc(C(=O)/C=C/c2cc(OC)ccc2OC)c1=O | 8.5 | -82.9 | 86.8* | -6.6 | 21.8 | 13.0
COc1cc(/C=C2\SC(c3ccc(C)cc3)=NC2=O)cc(OC)c1OC | -2.7 | 0.7 | . | -73.5 | 0.2 | -6.0
CCOc1cc(C(=O)Nc2ccc(N3CCOCC3)cc2)cc(Br)c1OC | -24.5 | 19.5 | 60.9* | -10.3 | 10.0 | 0.0
CCC(CC)NC(=O)COc1ccc(OC)cc1C=O | -7.1 | -28.9 | -11.4 | -3.2 | -6.0 | -1.0
SMILES | Mcl1 Bid PPI | m-calpain inh | Mcl1-Noxa inh | NCF1 inh | 14-3-3 Bad PPI | Bim-Mcl-1
Cc1noc(C)c1C(=O)OC(C)C(=O)Nc1ccc(S(=O)(=O)NC(C)C)cc1 (stereo unspecified) | -25.0 | -5.8 | 9.3 | -17.6 | 3.2 | -5.0
O=C(CN1C(=O)S/C(=C\C=C\c2ccccc2)C1=O)Nc1ccccc1C(=O)O | 25.3 | 19.5 | 13.8 | -28.9 | 4.5 | .
C#CCOCCOCCOCCNc1nc(N2CCN(C(=O)Cn3cc(CCCN=C(N)N)nn3)CC2)nc(N2CCN(C(=O)Cn3cc(CCCN=C(N)N)nn3)CC2)n1 | 57.9* | 0.2 | 41.6 | 14.6 | 87.7* | -1.0
COc1ccc(NS(=O)(=O)c2ccc(N3CC(O)=C(c4ccccc4)C3=N)cc2)cc1 | -20.4 | -0.4 | 2.2 | -10.0 | -6.1 | .
COc1ccccc1NC(=S)N(CCN1CCCCCC1)Cc1cccs1 | -28.4 | 32.1 | 15.4 | -1.5 | -9.0 | -1.0
O=C1CN(C(=O)COC(=O)c2cccc(OCc3ccccc3)c2)c2ccccc2N1 | -15.2 | 10.0 | 9.1 | -32.2 | 15.8 | -1.0
COc1ccccc1NC(=O)c1sc2ncn(Cc3ccc(C)cc3)c(=O)c2c1C | 73.5* | i | 13.5 | -36.4 | 34.4 | -3.0
COc1ccc(CNc2ncnc3c2[nH]c2ccccc23)cc1 | -6.3 | -17.2 | 15.8 | -12.7 | -13.0 | .
COc1ccccc1N1CCN(Cc2cccs2)CC1 | -45.3 | -19.1 | 4.7 | -5.4 | . | 0.0
Fc1ccccc1-c1csc(=Nc2cccnc2)n1CCCn1ccnc1 | -20.2 | -7.4 | 8.4 | -21.1 | -3.9 | -5.0
Cc1ccc(S(=O)(=O)ON2C(=O)c3ccccc3C2=O)c(C)c1 | -37.3 | -10.6 | 70.9* | -17.4 | 12.7 | -17.0
CC(=O)N1CCc2ccc(S(=O)(=O)N3CCN(C)CC3)cc21 | -19.1 | -2.3 | 0.2 | -13.4 | -1.0 | -2.0
COc1cc(NC(=O)c2ccccc2)c(OC)cc1NC(=O)Cc1cccs1 | -108.0 | -147.8 | 61.5* | -3.5 | 0.8 | 0.0
CCOC(=O)Cn1c(=NC(=O)c2ccc([N+](=O)[O-])s2)sc2ccccc21 | -15.6 | -25.0 | 9.4 | 10.0 | 0.8 | -4.0
CNC(=S)NCc1ccc2[nH]c3c(c2c1)CCCC3 | -38.0 | -16.2 | 13.2 | -4.2 | -22.1 | 3.0
Cc1ccc(-n2c(O)c(C=NC3CCS(=O)(=O)C3)c3ccccc3c2=O)c(C)c1 (stereo unspecified) | -14.2 | 1.6 | 8.7 | -8.6 | -1.1 | .
Cc1nonc1C(=O)N/N=C/c1ccc([N+](=O)[O-])o1 | -21.3 | -9.8 | 19.2 | 0.3 | -6.4 | -2.0
Cc1ccc(O)c(C(=O)c2cnn(C(=O)COc3ccccc3C#N)c2)c1 | 17.7 | 21.0 | 31.1 | 32.3* | 30.7 | .
COc1ccc(C(CC(=O)O)NC(C)=O)cc1OC (stereo unspecified) | -27.1 | -0.8 | 7.3 | -3.4 | -1.4 | -9.0
Cn1c(=O)n(CCc2ccccc2)c(=O)c2c1nc1n2CCCN1CCc1ccccc1 | 27.2 | 68.7* | 18.8 | -1.9 | -11.8 | 2.0
CC(=O)Nc1sc(N/N=C\c2cccc(Cl)c2)nc1-c1cccs1 | -10.2 | -77.5 | 37.5 | -15.1 | -6.0 | -6.0
